# Experimental data as given in the supplement of paper PMC10849652.
# The full data set covers some 7,900 targets. This sample favours those with a hit. About 0.6% of all pairs of compound and target were hits. A number with no mark means an inactive call.
# Experiments:
# Test in all cases: log2 fold change, soluble protein after heating vs DMSO (PISA); higher = thermal stabilisation; K562 cells, 10 uM, 30 min; active = over 0.2 and 3.5 SD of the protein, either way, in both replicates (recomputed)
# [1] = compound: CC1=C(C=C(C=C1)NC(=O)C2=CC(=CC=C2)C(C)(C)C#N)NC3=CC4=C(C=C3)N=CN(C4=O)C
# In short: (§1)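 For each measurement, 10 μM compound was applied for 30 min to K562 cells at 2×10^6 cells/mL. Aliquots were heated for 3 min across 48°C-58°C, pooled, and extracted in PBS with 0.5% NP-40 at 4°C; the supernatant after 21,000xg for 90 min was soluble protein. This was quantified by TMTpro 16plex LC-MS/MS with channel sums equalised, and thermal stability was reported relative to control samples from duplicates, on a log2 fold-change scale.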
# [2] = compound: CC1=C(C=C(C=C1)NC(=O)C2=CC(=CC=C2)N(C)C)NC(=O)C3=CC=C(C=C3)O
# In short: as §1
# [3] = compound: CC1=CC=C(C=C1)SC2=C3C=C(SC3=CN=C2)C(=O)N
# In short: as §1
# [4] = compound: CC1=NC(=CC=C1)C2=C(N=C(N2)C(C)(C)C)C3=CC4=NC=CN=C4C=C3
# In short: as §1
# Nexturastat A = compound: CCCCN(Cc1ccc(C(=O)NO)cc1)C(=O)Nc1ccccc1 [Nexturastat A]
# In short: as §1
# vemurafenib = compound: CCCS(=O)(=O)Nc1ccc(F)c(C(=O)c2c[nH]c3ncc(-c4ccc(Cl)cc4)cc23)c1F [vemurafenib]
# In short: as §1
# [5] = compound: CCCS(=O)(=O)Nc1ccc(F)c(C(=O)c2c[nH]c3ncc(Cl)cc23)c1F
# In short: as §1
# [6] = compound: CCCc1cc(C)[nH]c(=O)c1CNC(=O)c1cc(-c2ccnc(N3CCN(C)CC3)c2)cc2c1cnn2C(C)C
# In short: as §1
# givinostat = compound: CCN(CC)Cc1ccc2cc(COC(=O)Nc3ccc(C(=O)NO)cc3)ccc2c1 [givinostat]
# In short: as §1
# barasertib = compound: CCN(CCCOc1ccc2c(Nc3cc(CC(=O)Nc4cccc(F)c4)[nH]n3)ncnc2c1)CCOP(=O)(O)O [barasertib]
# In short: as §1
# [7] = compound: CC[C@@H]1C(=O)N(C)c2cnc(Nc3ccc(C(=O)NC4CCN(C)CC4)cc3OC)nc2N1C1CCCC1
# In short: as §1
# volasertib = compound: CC[C@@H]1C(=O)N(C)c2cnc(Nc3ccc(C(=O)N[C@H]4CC[C@H](N5CCN(CC6CC6)CC5)CC4)cc3OC)nc2N1C(C)C [volasertib]
# In short: as §1
# [8] = compound: CC[C@H](C)N1C=C(C2=C(C=C(C=C21)C3=CN=C(C=C3)N4CCNCC4)C(=O)NCC5=C(C=C(NC5=O)C)C)C
# In short: as §1
# epoxomicin = compound: CC[C@H](C)[C@@H](C(=O)N[C@@H]([C@@H](C)O)C(=O)N[C@@H](CC(C)C)C(=O)[C@]1(CO1)C)NC(=O)[C@H]([C@@H](C)CC)N(C)C(=O)C [epoxomicin]
# In short: as §1
# [9] = compound: CCn1c(C(=O)N(C2CC2)C2CC2)cc2c3c(ncn3C)c(Nc3cc(C)n(C)n3)nc21
# In short: as §1
# [10] = compound: CCn1cc(-c2ccnc3[nH]c(-c4cccc(CN(C)C)c4)cc23)c(-c2ccc(NC(=O)N(C)C)cc2)n1
# In short: as §1
# [11] = compound: CN(C)CC(=O)Nc1ccc2[nH]c(=O)c3ccccc3c2c1
# In short: as §1
# rosiglitazone = compound: CN(CCOC1=CC=C(C=C1)C[C@H]2C(=O)NC(=O)S2)C3=CC=CC=N3 (racemic) [rosiglitazone]
# In short: as §1
# [12] = compound: CN1C2=C(C3=C1C(=O)N(N=C3)CC4=CC(=CC=C4)N)SC(=C2)S(=O)C
# In short: as §1
# [13] = compound: CN1CCC(CNc2ccc3ncc(-c4cccc(OC(F)(F)F)c4)n3n2)CC1
# In short: as §1
# Sequence of UniProt P06737 (P06737 whole entry, looked up): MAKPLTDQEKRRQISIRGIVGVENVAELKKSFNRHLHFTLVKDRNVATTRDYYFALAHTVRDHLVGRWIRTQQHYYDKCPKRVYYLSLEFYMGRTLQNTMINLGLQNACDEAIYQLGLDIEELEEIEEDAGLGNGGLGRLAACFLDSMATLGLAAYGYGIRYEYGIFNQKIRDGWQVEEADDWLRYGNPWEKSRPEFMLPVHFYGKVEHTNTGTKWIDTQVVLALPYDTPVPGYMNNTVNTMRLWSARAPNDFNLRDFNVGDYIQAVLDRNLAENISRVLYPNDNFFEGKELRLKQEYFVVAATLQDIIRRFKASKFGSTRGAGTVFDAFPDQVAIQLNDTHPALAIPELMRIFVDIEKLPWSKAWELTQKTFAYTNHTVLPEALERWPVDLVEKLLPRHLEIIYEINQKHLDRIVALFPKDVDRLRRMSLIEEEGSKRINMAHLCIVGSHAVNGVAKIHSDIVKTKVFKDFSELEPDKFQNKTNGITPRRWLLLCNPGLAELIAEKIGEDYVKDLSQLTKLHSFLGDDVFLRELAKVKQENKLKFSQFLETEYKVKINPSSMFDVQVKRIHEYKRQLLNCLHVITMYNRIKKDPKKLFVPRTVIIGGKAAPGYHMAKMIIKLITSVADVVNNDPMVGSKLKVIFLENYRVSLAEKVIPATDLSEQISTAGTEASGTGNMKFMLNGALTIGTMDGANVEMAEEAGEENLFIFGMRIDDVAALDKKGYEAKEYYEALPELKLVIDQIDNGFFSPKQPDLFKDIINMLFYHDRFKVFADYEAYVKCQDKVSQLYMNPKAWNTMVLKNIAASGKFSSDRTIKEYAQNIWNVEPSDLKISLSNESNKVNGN
# Sequence of UniProt Q96PU8 (Q96PU8 whole entry, looked up): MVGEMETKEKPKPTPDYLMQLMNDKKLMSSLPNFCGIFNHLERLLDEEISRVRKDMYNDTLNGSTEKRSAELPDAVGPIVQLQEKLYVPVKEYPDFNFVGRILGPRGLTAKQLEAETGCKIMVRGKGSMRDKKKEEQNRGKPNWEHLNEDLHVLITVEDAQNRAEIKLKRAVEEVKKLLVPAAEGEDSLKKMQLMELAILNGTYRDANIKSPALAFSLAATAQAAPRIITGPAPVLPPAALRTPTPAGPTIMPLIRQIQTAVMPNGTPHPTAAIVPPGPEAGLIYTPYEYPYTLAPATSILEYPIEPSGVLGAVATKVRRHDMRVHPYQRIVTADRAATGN
# Sequence of UniProt P42338 (P42338 whole entry, looked up): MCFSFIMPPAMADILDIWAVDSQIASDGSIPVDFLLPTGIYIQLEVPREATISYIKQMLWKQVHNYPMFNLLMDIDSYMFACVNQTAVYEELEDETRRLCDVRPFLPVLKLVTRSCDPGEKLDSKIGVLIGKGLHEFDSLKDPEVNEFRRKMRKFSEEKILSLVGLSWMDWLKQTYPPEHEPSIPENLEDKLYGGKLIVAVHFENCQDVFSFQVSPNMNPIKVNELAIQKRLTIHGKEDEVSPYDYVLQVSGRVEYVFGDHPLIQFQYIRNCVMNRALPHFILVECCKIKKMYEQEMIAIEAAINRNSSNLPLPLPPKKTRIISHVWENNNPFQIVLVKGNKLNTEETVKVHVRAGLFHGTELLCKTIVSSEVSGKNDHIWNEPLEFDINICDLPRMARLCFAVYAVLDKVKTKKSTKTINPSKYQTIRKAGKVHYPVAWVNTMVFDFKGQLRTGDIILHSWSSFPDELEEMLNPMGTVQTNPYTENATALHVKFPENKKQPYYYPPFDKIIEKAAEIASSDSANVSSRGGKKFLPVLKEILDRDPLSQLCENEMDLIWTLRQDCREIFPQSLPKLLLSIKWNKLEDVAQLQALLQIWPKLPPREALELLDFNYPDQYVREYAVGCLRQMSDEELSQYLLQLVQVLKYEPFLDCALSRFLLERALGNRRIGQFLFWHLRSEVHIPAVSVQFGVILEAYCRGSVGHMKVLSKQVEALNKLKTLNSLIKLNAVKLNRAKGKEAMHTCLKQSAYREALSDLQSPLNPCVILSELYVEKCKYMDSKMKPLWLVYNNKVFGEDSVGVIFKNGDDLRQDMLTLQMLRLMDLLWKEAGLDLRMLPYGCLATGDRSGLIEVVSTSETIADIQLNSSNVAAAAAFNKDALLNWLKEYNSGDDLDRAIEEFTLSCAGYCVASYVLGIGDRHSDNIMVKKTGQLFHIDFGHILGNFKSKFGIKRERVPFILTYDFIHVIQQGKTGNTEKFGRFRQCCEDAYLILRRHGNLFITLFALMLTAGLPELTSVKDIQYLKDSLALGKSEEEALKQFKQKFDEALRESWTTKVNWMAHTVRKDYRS
# Sequence of UniProt Q15121 (Q15121 whole entry, looked up): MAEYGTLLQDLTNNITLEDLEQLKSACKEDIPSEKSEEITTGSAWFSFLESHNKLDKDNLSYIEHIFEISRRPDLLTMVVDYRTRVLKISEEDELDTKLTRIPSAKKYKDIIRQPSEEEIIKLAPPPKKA
# Sequence of UniProt Q9Y3C6 (Q9Y3C6 whole entry, looked up): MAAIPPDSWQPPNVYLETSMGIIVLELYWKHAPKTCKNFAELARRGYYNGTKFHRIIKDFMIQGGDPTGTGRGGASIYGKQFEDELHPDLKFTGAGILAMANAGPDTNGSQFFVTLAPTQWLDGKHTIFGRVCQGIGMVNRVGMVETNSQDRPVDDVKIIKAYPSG
# Sequence of UniProt O96013 (O96013 whole entry, looked up): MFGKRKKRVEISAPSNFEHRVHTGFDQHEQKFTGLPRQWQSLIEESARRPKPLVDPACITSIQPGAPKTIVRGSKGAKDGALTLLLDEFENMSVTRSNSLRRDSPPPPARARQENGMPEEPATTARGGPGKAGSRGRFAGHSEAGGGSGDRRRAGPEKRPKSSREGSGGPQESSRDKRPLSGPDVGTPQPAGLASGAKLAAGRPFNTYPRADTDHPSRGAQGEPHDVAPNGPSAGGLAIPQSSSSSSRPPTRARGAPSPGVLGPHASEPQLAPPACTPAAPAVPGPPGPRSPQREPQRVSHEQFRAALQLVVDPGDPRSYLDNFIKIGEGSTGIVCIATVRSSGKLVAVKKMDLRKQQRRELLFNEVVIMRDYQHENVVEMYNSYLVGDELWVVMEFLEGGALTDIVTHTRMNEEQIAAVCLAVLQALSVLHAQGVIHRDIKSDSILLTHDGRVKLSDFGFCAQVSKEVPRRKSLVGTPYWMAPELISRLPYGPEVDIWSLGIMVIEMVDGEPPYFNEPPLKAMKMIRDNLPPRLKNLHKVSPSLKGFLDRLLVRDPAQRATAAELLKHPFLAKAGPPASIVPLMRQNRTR
# Sequence of UniProt Q92968 (Q92968 whole entry, looked up): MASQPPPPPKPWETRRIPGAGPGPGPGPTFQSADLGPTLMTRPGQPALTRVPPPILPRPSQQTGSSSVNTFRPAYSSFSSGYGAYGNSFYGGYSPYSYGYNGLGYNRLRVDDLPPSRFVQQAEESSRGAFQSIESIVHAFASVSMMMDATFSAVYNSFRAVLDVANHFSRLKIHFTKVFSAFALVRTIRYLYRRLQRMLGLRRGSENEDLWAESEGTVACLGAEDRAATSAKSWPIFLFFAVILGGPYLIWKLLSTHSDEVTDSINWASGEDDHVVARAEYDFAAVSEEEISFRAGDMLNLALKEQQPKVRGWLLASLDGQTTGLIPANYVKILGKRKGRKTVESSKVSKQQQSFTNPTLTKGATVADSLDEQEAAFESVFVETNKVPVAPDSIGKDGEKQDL
# Sequence of UniProt P42785 (P42785 whole entry, looked up): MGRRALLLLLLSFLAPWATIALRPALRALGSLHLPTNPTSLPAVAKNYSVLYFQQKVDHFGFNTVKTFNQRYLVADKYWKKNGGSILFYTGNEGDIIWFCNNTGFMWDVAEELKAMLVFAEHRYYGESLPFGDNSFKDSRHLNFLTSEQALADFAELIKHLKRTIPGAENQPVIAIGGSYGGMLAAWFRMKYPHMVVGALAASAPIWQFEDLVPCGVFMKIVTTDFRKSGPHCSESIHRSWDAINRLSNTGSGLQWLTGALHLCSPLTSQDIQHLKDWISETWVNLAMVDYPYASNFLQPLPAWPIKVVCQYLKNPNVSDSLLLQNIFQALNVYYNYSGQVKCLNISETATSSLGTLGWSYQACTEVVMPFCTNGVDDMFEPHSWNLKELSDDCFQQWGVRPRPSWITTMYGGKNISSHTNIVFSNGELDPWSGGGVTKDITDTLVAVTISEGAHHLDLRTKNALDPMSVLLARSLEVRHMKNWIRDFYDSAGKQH
# Sequence of UniProt P49642 (P49642 whole entry, looked up): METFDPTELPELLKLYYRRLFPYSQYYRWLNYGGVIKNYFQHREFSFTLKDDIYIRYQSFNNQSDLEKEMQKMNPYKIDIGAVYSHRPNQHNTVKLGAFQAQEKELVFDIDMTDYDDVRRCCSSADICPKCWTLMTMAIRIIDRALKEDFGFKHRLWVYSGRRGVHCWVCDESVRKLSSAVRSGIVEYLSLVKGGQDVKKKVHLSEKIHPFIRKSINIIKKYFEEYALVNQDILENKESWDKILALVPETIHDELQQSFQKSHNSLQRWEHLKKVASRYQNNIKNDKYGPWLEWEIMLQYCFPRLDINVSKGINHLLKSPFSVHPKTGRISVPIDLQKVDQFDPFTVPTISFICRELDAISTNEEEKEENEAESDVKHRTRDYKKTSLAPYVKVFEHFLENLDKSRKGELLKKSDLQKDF
# Sequence of UniProt Q96KB5 (Q96KB5 whole entry, looked up): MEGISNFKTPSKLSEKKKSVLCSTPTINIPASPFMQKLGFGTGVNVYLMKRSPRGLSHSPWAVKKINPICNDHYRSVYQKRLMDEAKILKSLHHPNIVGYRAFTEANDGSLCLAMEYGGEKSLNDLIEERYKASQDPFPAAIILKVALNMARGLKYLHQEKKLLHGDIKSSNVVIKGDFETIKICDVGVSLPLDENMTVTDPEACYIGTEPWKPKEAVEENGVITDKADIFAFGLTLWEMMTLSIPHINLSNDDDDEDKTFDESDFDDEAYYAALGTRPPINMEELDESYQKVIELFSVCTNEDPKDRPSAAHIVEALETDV
# Sequence of UniProt Q15185 (Q15185 whole entry, looked up): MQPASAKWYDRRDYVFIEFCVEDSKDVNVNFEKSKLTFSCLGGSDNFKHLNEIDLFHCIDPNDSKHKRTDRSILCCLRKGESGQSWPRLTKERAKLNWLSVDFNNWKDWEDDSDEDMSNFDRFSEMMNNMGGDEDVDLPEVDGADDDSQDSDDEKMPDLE
Target,log2 fold change [1],log2 fold change [2],log2 fold change [3],log2 fold change [4],log2 fold change (Nexturastat A),log2 fold change (vemurafenib),log2 fold change [5],log2 fold change [6],log2 fold change (givinostat),log2 fold change (barasertib),log2 fold change [7],log2 fold change (volasertib),log2 fold change [8],log2 fold change (epoxomicin),log2 fold change [9],log2 fold change [10],log2 fold change [11],log2 fold change (rosiglitazone),log2 fold change [12],log2 fold change [13]
QKI (UniProt Q96PU8),0.05,-0.037,0.019,0.036,-0.109,0.033,0.084,-0.045,0.023,-0.003,-0.008,-0.1,0.084,0.049,0.022,0.023,0.034,0.041,0.017,-0.172
PEX13 (UniProt Q92968),0.052,-0.101,0.033,-0.02,0.116,-0.033,0.033,-0.142,-0.034,0.044,-0.053,-0.049,-0.038,-0.009,0.076,0.047,0.019,0.021,0.02,-0.378
PRCP (UniProt P42785),0,0.061,0.022,-0.002,0.072,0.008,0.01,-0.082,0.035,-0.008,-0.265 (active),-0.291 (active),-0.024,-0.002,0.037,0.008,0.014,0.019,0.024,-0.389 (active)
PIK3CB (UniProt P42338),-0.034,-0.009,0.024,0.054,0.013,0.022,-0.001,-0.041,0.052,0.077,0.017,-0.224 (active),0.082,0.033,-0.01,-0.071,0.008,0.078,0.003,0.175
PRIM1 (UniProt P49642),0.02,-0.083,0.061,-0.004,0.162,0.042,0.1,0.074,0.031,0.056,-0.097,-0.249,0.093,0.088,-0.072,-0.018,0.117,0.048,0.052,-0.12
POLA2 (UniProt Q14181),0.073,0.044,-0.037,0.061,-0.011,0.034,0.048,-0.02,0.021,0.021,-0.114,-0.328 (active),0.051,0.022,-0.008,-0.109,0.1,0.061,-0.057,-0.22
PRKACA (UniProt P17612),-0.002,-0.008,-0.023,0.043,0.099,0.015,0.019,-0.019,0.006,-0.008,-0.028,-0.046,0.068,-0.072,-0.048,-0.058,0,0.033,-0.003,0.085
PLA2G15 (UniProt Q8NCC3),0.04,-0.013,0.005,-0.026,0.089,0.044,0.001,-0.063,0.019,0.024,-0.084,-0.166,0.026,0.01,-0.017,0.005,0.006,0.027,0.043,-0.076
PSMD3 (UniProt O43242),0.023,0.022,-0.052,-0.024,0.065,-0.06,-0.032,0.034,-0.028,-0.066,0.039,0.133,0,-0.337 (active),0.01,0.02,-0.01,-0.01,0.027,0.067
PRKAG1 isoform 3 (UniProt P54619),-0.042,-0.006,0.007,0.037,-0.01,0.026,0.002,-0.026,0.014,0.013,-0.018,-0.207,0.048,-0.024,0.002,-0.033,-0.015,0.033,-0.009,-0.299 (active)
PRKAB1 (UniProt Q9Y478),-0.055,0.026,0.022,0.01,-0.002,0.031,0.017,0.109,0.08,0.026,-0.079,-0.418 (active),0.045,0.055,-0.05,-0.018,0.022,-0.002,-0.026,-0.155
PBK (UniProt Q96KB5),0.01,-0.056,0.069,-0.001,0.037,0.124,0.14,0.144,0.143,0.145,-0.18,-0.601 (active),0.121,-0.005,-0.086,-0.026,0.091,0.092,0.053,-0.187
PYGL (UniProt P06737),-0.105,0.011,0.011,0.006,-0.018,-0.009,0.003,-0.015,0.012,-0.01,-0.091,-0.262 (active),0.008,-0.02,-0.081,0.016,-0.001,0.018,-0.006,0.029
PGGT1B (UniProt P53609),-0.062,0.006,0.002,0.035,-0.073,-0.022,-0.023,-0.025,0.009,0.035,0.056,0.098,0.004,-0.011,0.031,-0.026,-0.009,0.032,-0.101,-0.008
PRKCA (UniProt P17252),-0.014,-0.068,-0.016,0.007,0.023,-0.015,0.012,-0.021,-0.02,0.025,0.073,-0.179,0.025,-0.018,-0.029,0,0.017,0.032,-0.15,-0.29
PTPN12 (UniProt Q05209),-0.026,-0.071,-0.037,-0.034,0.162,-0.002,0.04,0.07,0.072,0.127,-0.119,-0.465 (active),0.063,-0.012,-0.077,0.027,0.015,0.014,0.079,-0.043
POLR2B (UniProt P30876),0.009,-0.044,0.041,0.016,0.054,0.006,0.041,0.005,-0.005,0.008,0.064,-0.128,-0.018,-0.008,-0.046,0.023,-0.015,0.037,0.03,0.031
PAK4 (UniProt O96013),-0.154,0.06,-0.017,-0.017,-0.027,-0.035,-0.026,-0.141,-0.01,0.027,-0.026,-0.088,-0.026,-0.017,0.009,-0.059,-0.012,0.062,0.049,-0.083
PSMD5 (UniProt Q16401),-0.009,-0.001,0.023,0.027,-0.01,0.015,0.047,0.003,-0.007,0.027,-0.112,-0.225 (active),0.013,0.027,0,-0.026,-0.011,0.012,-0.043,-0.038
PPIL1 (UniProt Q9Y3C6),-0.002,0.023,0,-0.024,0.025,-0.045,0.027,-0.016,-0.038,0.033,0.014,-0.051,0.01,-0.024,-0.042,0.02,-0.014,0.035,0.049,0.018
PRKAR1B (UniProt P31321),0.102,-0.019,0.004,-0.057,0.015,0.04,-0.038,0.133,-0.036,-0.12,0.024,-0.054,-0.067,-0.063,0.119,0.12,-0.001,0.042,0.127,0.43 (active)
PTGES3 (UniProt Q15185),0.039,-0.073,0.044,0.078,-0.046,0.032,0.111,0.034,0.026,0.064,-0.21,-0.504 (active),0.096,0.041,0,-0.11,0.049,0.048,-0.045,-0.134
PEA15 isoform 2 (UniProt Q15121),0.004,-0.039,0.042,-0.008,-0.071,0.002,0.122,-0.003,0.003,0.082,-0.078,-0.162,-0.018,0,0.083,0.022,0.004,0.025,-0.002,0.039
PRKCQ (UniProt Q04759),0.013,-0.043,0.073,-0.004,-0.055,0.015,0.065,-0.065,0.052,0.03,-0.11,-0.17,0.031,0.001,-0.028,-0.047,0.021,0.049,-0.014,-0.496 (active)
